Screens from PubChem.
NOD2 RIPK2 PPI: NOD2-RIPK2 binding disruptors in cells, primary screen, fluorescence, CHO cells, BLA complementation. Receptor-interacting serine/threonine-protein kinase 2 (Homo sapiens), O43353. CCF4 ratio. inhibition, % at 4.98 µM. 0.38% of 360,000 active. AID 624267, 2012; in the data active means inhibition above about 21%;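 further: 0% = vehicle only and 100% = reference blocker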
TLR4-MyD88 BLA: inhibitors of TLR4-MyD88 association in cells, primary screen, cell-based, HeLa CL3-4, BLA complementation, FRET ratio; Toll-like receptor 4 (Homo sapiens) + Myeloid differentiation primary response protein …; HeLa CL3-4 TLR4/MyD88 BLA complementation; inhibition, % at 8.4 µM; 0.18% of 200,000 active; in the data active means inhibition above about 25%;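 further: 0% = vehicle and 100% = reference inhibitor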
ABHD5-PLIN5 inh: ABHD5-PLIN5 interaction inhibitors, primary screen, cell lysate, split luciferase complementation, luminescence; Perilipin-5 (Homo sapiens) + 1-acylglycerol-3-phosphate O-acyltransferase ABHD5 (Homo …; Split G. princeps luciferase complementation, 4 h; inhibition, % at 4 µM; 0.78% of 360,000 active; AID 602281, 2012;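 active means inhibition above the mean inhibition across every tested compound plus 3 SD, cut at about 22% in these data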;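 further: 0% = DMSO only wells and the 100% control is not disclosed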
PRMT1 FP inh: PRMT1 methyltransferase inhibitors, primary screen, biochemical, fluorescence polarization. Protein arginine N-methyltransferase 1 (Homo sapiens), Q99873. 1.3% of 370,000 active. recombinant PRMT1, activity-based probe fluorescence polarization. AID 652257, 2013. inhibition, % at 2.79 µM;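 active means inhibition above about 21% made by adding two undisclosed values, limit read from the data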
Target sequence (Q99873 whole entry, looked up): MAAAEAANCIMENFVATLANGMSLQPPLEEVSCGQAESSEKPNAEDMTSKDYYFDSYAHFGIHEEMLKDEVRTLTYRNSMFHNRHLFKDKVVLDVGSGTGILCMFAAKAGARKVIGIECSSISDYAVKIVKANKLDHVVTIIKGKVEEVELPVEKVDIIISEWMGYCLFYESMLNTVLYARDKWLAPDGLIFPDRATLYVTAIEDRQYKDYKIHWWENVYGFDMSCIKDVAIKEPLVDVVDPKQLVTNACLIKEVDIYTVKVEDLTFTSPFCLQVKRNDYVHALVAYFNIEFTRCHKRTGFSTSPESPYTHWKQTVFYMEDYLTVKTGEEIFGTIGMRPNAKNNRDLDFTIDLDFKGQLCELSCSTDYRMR
TLR9-MyD88 block: inhibitors of TLR9-MyD88 association in cells, primary screen, cell-based, CHO, BLA complementation, fluorescence; inhibition, % at 4.98 µM; CCF4 FRET ratio; Toll-like receptor 9 (Homo sapiens) + Myeloid differentiation primary response protein …; 0.21% of 340,000 active;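 active means inhibition above the mean over all tested compounds plus 3 SD, cut at about 21% in these data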;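 further: 0% = DMSO only wells and 100% = clavulanate BLA inhibitor control wells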
rCAG binder: binders of r(CAG) RNA repeats, primary screen, biochemical, fluorescence; 1.3% of 370,000 active; inhibition, % at 3 µM; AID 651821, 2012; r(CAG) RNA repeat, TO-PRO-1 dye displacement fluorescence;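 active means inhibition above the plate cutoff, the mean of all test compounds on that plate plus 3 SD, cut at about 35% in these data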;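 further: 0% = DMSO alone and 100% = 100 µM mitoxantrone as full dye displacement; higher means more dye released from RNA so lower well fluorescence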
rCAG bind conf: small molecules binding CAG repeat RNA – biochemical, fluorescence, confirmation; shares compounds with rCAG binder; r(CAG) RNA repeat, TO-PRO-1 dye displacement fluorescence; inhibition, % at 3 µM; 70% of 4,300 active; AID 652065, 2013;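 active means inhibition above a per-plate cutoff, the mean inhibition of sample wells plus 3 SD, cut at about 35% in these data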;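 further: loss of TO-PRO-1 fluorescence as compound displaces dye from 1x1 AA loop RNA; 0% = DMSO only wells and 100% = 100 µM mitoxantrone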
dCAG dye counter: displacement of TO-PRO-1 from CAG DNA duplex, counter-screen for rCAG RNA repeat binder project, biochemical, fluorescence, TO-PRO-1 dye, d(CAG) DNA oligo. shares compounds with rCAG binder. d(CAG) DNA oligo TO-PRO-1 dye displacement. inhibition, % at 3 µM. 94% of 4,300 active. AID 652068, 2013;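 active means inhibition above its plate's cutoff, the mean test-well inhibition plus 3 SD, cut at about 4.8% in these data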;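 further: 0% = DNA dye mix with DMSO and 100% = 100 µM mitoxantrone; hits displace the dye from DNA and so lower well fluorescence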
Starred values were filed as active, the others as inactive; nt = no result given. Shown are actives, neighbours in structure and some others; about 3.3% of the full set was active somewhere.

SMILES | NOD2 RIPK2 PPI | TLR4-MyD88 BLA | ABHD5-PLIN5 inh | PRMT1 FP inh | TLR9-MyD88 block | rCAG binder | rCAG bind conf | dCAG dye counter
Cc1ccc(CN2C(=O)S/C(=C\c3ccccc3OCC(=O)O)C2=O)cc1 | -5 | -1 | 8 | 0 | 3 | 60* | 64* | 18*
O=C(Nc1ccc(S(=O)(=O)Nc2cnc3ccccc3n2)cc1)c1ccc(Cl)cc1Cl | 0 | nt | -6 | 2 | nt | 66* | 48* | 15*
O=C(Nc1ccccc1Cl)c1ccccc1 | 2 | 4 | 5 | 1 | 5 | -1 | nt | nt
C=CCc1cc(C=O)cc(OCC)c1OCc1ccc(Cl)cc1 | -8 | 8 | -9 | 1 | 0 | 0 | nt | nt
O=C(CSc1ccccc1)Nc1ccc(S(=O)(=O)Nc2ncccn2)cc1 | -6 | 9 | -3 | 5 | -16 | 2 | nt | nt
CCOC(=O)c1c(-c2ccc(F)cc2)csc1NC(=O)C1CC=CCC1C(=O)O (stereo not given) | 0 | -28 | -6 | 7 | 4 | 34 | nt | nt
CC(C)c1csc(CN2CCC(n3nccc3NC(=O)Cc3ccccc3)CC2)n1 | -4 | nt | -1 | -4 | -13 | -6 | nt | nt
N=C1/C(=C\c2ccc(SCc3ccccc3)o2)C(=O)N=C2SC(CC(=O)N3CCOCC3)=NN12 | 2 | nt | 5 | 2 | -8 | 71* | 68* | 30*
CS(=O)(=O)c1cccc(-c2nnc(NC(=O)c3ccc4ncsc4c3)o2)c1 | 1 | nt | 6 | 0 | 1 | 2 | nt | nt
CCC(C)(C)c1ccc(Oc2cccc(C(=O)O)c2)cc1 | -7 | nt | 6 | 7 | 4 | 39* | 29 | 3
COc1ccc(-n2c(SCC(=O)N/N=C/c3ccccc3OCC(=O)O)nc3ccccc3c2=O)cc1 | -6 | nt | -6 | 12 | 8 | 43* | 47* | 13*
CCOC(=O)c1c(S(=O)(=O)N2CCN(c3ccc(C(C)=O)cc3)CC2)c(C)n(C)c1C | 6 | nt | 4 | 0 | 7 | -4 | nt | nt
ON=C(CCc1ccccc1)c1ccccc1 | -7 | nt | 2 | -1 | nt | 0 | nt | nt
ClCc1ncc(-c2ccc(Cl)cc2)o1 | -7 | 8 | 6 | 0 | -11 | 0 | nt | nt
CCc1ccc(C(=O)/C=C/Nc2ccc(S(=O)(=O)Nc3onc(C)c3C)cc2)cc1 | -6 | 7 | -2 | 0 | -5 | 57* | 79* | 37*
O=c1/c(=C/c2ccc(O)cc2)sc2nc3cc(Br)cnc3n12 | nt | -7 | nt | nt | nt | nt | nt | nt
O=C(Cc1ccccc1)Nc1nc2ccccc2s1 | 3 | -5 | -2 | -1 | -8 | 3 | nt | nt
Cc1cc(-c2csc(NC(=O)c3cc4ccccc4o3)n2)c(C)n1C | 4 | -4 | -1 | 13 | -7 | 44* | 52* | 25*
CC(C)c1ccc(NC(=O)Nc2nc(C(C)N)cs2)cc1 (stereo not given) | -6 | nt | 2 | -2 | nt | 33 | nt | nt
COc1ccc(C(=O)NC(=S)Nc2ccc(S(=O)(=O)Nc3cc(OC)nc(OC)n3)cc2)cc1 | -13 | nt | 1 | -7 | 2 | 58* | 55* | 20*
CCCC(C(=O)O)N1C(=O)/C(=C2\C(=O)N(C)c3ccccc32)SC1=S (stereo not given) | -1 | nt | -7 | 4 | 4 | 56* | 63* | 26*
Cc1ccc(N=C2NC(=O)/C(=C/C=C/c3ccco3)S2)cc1 | 2 | -7 | 18 | 23* | 2 | 59* | 54* | 26*
Cc1ccc(C(=O)O)cc1-c1ccc(/C=C2/NC(=O)N(c3ccccc3)C2=O)o1 | 4 | -1 | 5 | 20 | 6 | 62* | 60* | 22*
CCN(CC(=O)NCc1cccs1)C(=O)c1ccc(OC)c(OC)c1 | -14 | nt | 4 | 0 | 3 | -2 | nt | nt
CCCSc1nnc(NC(=O)CSc2nc3[nH]c(=O)cc(O)c3s2)s1 | -15 | nt | -12 | 7 | -2 | 37* | 27 | 7.8*
SMILES | NOD2 RIPK2 PPI | TLR4-MyD88 BLA | ABHD5-PLIN5 inh | PRMT1 FP inh | TLR9-MyD88 block | rCAG binder | rCAG bind conf | dCAG dye counter
COC(=O)c1cccc(NC(=O)/C=C/c2ccc([N+](=O)[O-])cc2)c1 | -9 | -25 | -4 | -2 | 3 | 8 | nt | nt
Cc1cccc(NC(=O)N2CCN(Cc3ccc4c(c3)OCO4)CC2)c1C | 0 | 0 | -1 | -2 | 5 | -6 | nt | nt
COC(=O)c1ccc(NC(=O)COc2ccc(N(C)S(=O)(=O)c3ccc(C)cc3)cc2)cc1 | -5 | nt | 1 | 3 | 1 | 2 | nt | nt
CC(=O)CC[C@H]1CC[C@]2(CCCN(C(=O)c3ccccc3)C2)O1 | nt | nt | nt | 0 | nt | -1 | nt | nt
Cc1ccc(NC(=S)NNC(=O)CSc2nnc(SCc3cccc4ccccc34)s2)cc1 | nt | nt | nt | -6 | nt | 52* | 51* | 20*
CSc1nc(SCCO)c2sc3nc(-c4ccco4)c4c(c3c2n1)CC(C)(C)OC4 | -8 | -5 | 16 | 22* | -7 | 39* | 39* | 20*
Cc1ccc2c(c1)c1c3n2CCCNC3CCC1 (stereo not given) | 3 | 13 | 8 | -1 | -12 | 3 | nt | nt
Cc1ccc(S(=O)(=O)N2CN(Cc3ccco3)c3nc4ccccc4nc32)cc1 | 12 | 7 | 7 | 10 | 11 | 8 | nt | nt
COc1ccc(C(C#N)=Cc2cc(OC)c(OC)c(OC)c2)cc1 | nt | nt | nt | -1 | nt | 0 | nt | nt
CC1(C(=O)Nc2ccccc2F)CCN1C(=O)Cc1cc(F)ccc1F (stereo not given) | 10 | nt | 8 | 3 | nt | -1 | nt | nt
O=C(Nc1nnc(-c2ccccc2Cl)o1)c1nc2ccccc2s1 | 1 | -1 | -6 | -1 | -3 | 40* | 47* | 13*
COc1ccc(Nc2nc3ccccc3nc2NS(=O)(=O)c2cccs2)cc1 | 3 | -9 | 1 | -2 | -6 | 42* | 74* | 36*
